Assay results as given in PubChem BioAssay (NCI).
Compounds without any hit were thinned out: in the full panel of roughly 83,000, 20% have a hit.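 The endpoint reported here, percent growth, reads 100 for growth as untreated, 0 for no net growth and -100 for all cells dead.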 The source made the active and inactive calls. Rule for the calls: active = growth percent below 10; inactive = the rest.

Assays:
Assay in all cases: NCI-60 one-dose screen, 48 h (100 = growth as untreated, 0 = no growth, -100 = all killed)
SR leukemia = settings: 10 µM unless noted
RPMI-8226 leukemia = settings: 10 µM unless noted
OVCAR-8 ovarian = settings: 10 µM unless noted
OVCAR-5 ovarian = settings: 10 µM unless noted
OVCAR-4 ovarian = settings: 10 µM unless noted
SK-OV-3 ovarian = settings: 10 µM unless noted
OVCAR-3 ovarian = settings: 10 µM unless noted
NCI/ADR-RES ovarian = settings: 10 µM unless noted
T-47D breast = settings: 10 µM unless noted
BT-549 breast = settings: 10 µM unless noted
MDA-MB-435 melanoma = settings: 10 µM unless noted
SW-620 colon = settings: 10 µM unless noted
MCF7 breast = settings: 10 µM unless noted
HCT-116 colon = settings: 10 µM unless noted
HCC-2998 colon = settings: 10 µM unless noted
KM12 colon = settings: 10 µM unless noted
IGROV1 ovarian = settings: 10 µM unless noted
HS 578T breast = settings: 10 µM

Measured: growth

COc1ccc(Br)c2ccccc12
inactive: SR leukemia 96% | RPMI-8226 leukemia 105% | OVCAR-8 ovarian 99.7% | OVCAR-5 ovarian 110% | OVCAR-4 ovarian 117% | SK-OV-3 ovarian 115% | OVCAR-3 ovarian 112% | NCI/ADR-RES ovarian 118% | T-47D breast 97.9% | BT-549 breast 123% | MDA-MB-435 melanoma 105% | SW-620 colon 106% | MCF7 breast 100% | HCT-116 colon 108% | HCC-2998 colon 104% | KM12 colon 109%

Nc1c(C(=O)Nc2cccc(Cl)c2)sc2ncc(Br)cc12
inactive: SR leukemia 71.7% | RPMI-8226 leukemia 71.3% | OVCAR-8 ovarian 87.1% | OVCAR-5 ovarian 84.1% | SK-OV-3 ovarian 61% | IGROV1 ovarian 70% | OVCAR-3 ovarian 54.5% | T-47D breast 62.6% | BT-549 breast 68.2% | MDA-MB-435 melanoma 71.9% | SW-620 colon 61.3% | MCF7 breast 84.2% | HCT-116 colon 23% | HCC-2998 colon 99.7% | KM12 colon 63.8%
active: OVCAR-4 ovarian 9.2%

O=c1c2sc3ccccc3c2nnn1-c1ccc(F)c(Cl)c1
inactive: RPMI-8226 leukemia 57.3% | OVCAR-8 ovarian 37.7% | OVCAR-5 ovarian 51% | IGROV1 ovarian 21.2% | HS 578T breast 33% | NCI/ADR-RES ovarian 64.5% | T-47D breast 45.9% | BT-549 breast 81.6% | MDA-MB-435 melanoma 72.3% | SW-620 colon 62.3% | MCF7 breast 63.9% | HCT-116 colon 19.9% | HCC-2998 colon 68.7%
active: SR leukemia -42% | OVCAR-4 ovarian -5.65% | SK-OV-3 ovarian -8.62%

CCN(CC)CCCC(C)N/C(c1cccc(OC)c1)=c1\c(=O)[nH]n(-c2c3ccccc3nc3ccccc23)c(=O)\c1=C(/NC(C)CCCN(CC)CC)c1cccc(OC)c1 (stereo not drawn)
active: SR leukemia 0.449% | RPMI-8226 leukemia -37.3% | OVCAR-8 ovarian -7.7% | OVCAR-5 ovarian 1.41% | OVCAR-4 ovarian -48.1% | SK-OV-3 ovarian -10.1% | IGROV1 ovarian -6.96% | OVCAR-3 ovarian -36.6% | T-47D breast -26.7% | BT-549 breast -5.18% | MDA-MB-435 melanoma -91.1% | SW-620 colon -21.6% | MCF7 breast -12.7% | HCT-116 colon -9.94% | HCC-2998 colon -72.7% | KM12 colon -47.4%

CCCCOc1ncnc2nc[nH]c12
inactive: SR leukemia 88.7% | RPMI-8226 leukemia 95.4% | OVCAR-8 ovarian 99.4% | OVCAR-5 ovarian 103% | OVCAR-4 ovarian 102% | SK-OV-3 ovarian 107% | IGROV1 ovarian 124% | NCI/ADR-RES ovarian 105% | T-47D breast 107% | BT-549 breast 97.6% | MDA-MB-435 melanoma 111% | SW-620 colon 108% | MCF7 breast 96.9% | HCT-116 colon 101%

O=NN(CC(=O)NNc1ccccc1)CC(=O)NNc1ccccc1
inactive: SR leukemia 74.3% | RPMI-8226 leukemia 55.4% | OVCAR-8 ovarian 67.7% | OVCAR-5 ovarian 74.5% | OVCAR-4 ovarian 70.8% | SK-OV-3 ovarian 101% | OVCAR-3 ovarian 86.9% | HS 578T breast 94.2% | NCI/ADR-RES ovarian 40.7% | T-47D breast 46.6% | BT-549 breast 103% | MDA-MB-435 melanoma 30.5% | SW-620 colon 31.1% | MCF7 breast 69.5% | HCT-116 colon 57% | HCC-2998 colon 68.9% | KM12 colon 37.9%

O=c1c2sc3ncc(Cl)cc3c2nnn1-c1cccc(Cl)c1
active: OVCAR-4 ovarian -7.2%
inactive: SR leukemia 77.7% | RPMI-8226 leukemia 82.4% | OVCAR-8 ovarian 79.8% | OVCAR-5 ovarian 86.2% | SK-OV-3 ovarian 40.7% | IGROV1 ovarian 63% | OVCAR-3 ovarian 24.7% | T-47D breast 74.7% | BT-549 breast 85.4% | MDA-MB-435 melanoma 66.9% | SW-620 colon 80.5% | MCF7 breast 82.5% | HCT-116 colon 31.3% | HCC-2998 colon 125% | KM12 colon 87.4%

CC1=NN(c2cccc(S(N)(=O)=O)c2)C(=O)C1
inactive: SR leukemia 107% | RPMI-8226 leukemia 271% | OVCAR-8 ovarian 107% | OVCAR-5 ovarian 89.9% | OVCAR-4 ovarian 99.4% | SK-OV-3 ovarian 91.3% | OVCAR-3 ovarian 96.3% | HS 578T breast 86.6% | NCI/ADR-RES ovarian 95.2% | T-47D breast 84.2% | BT-549 breast 109% | MDA-MB-435 melanoma 94.6% | SW-620 colon 94.8% | HCT-116 colon 104% | KM12 colon 107%

CN(C)c1ccc(Nc2c3ccccc3nc3ccccc23)cc1
active: SR leukemia -8.36% | OVCAR-4 ovarian 1.57% | OVCAR-3 ovarian -11.7% | MCF7 breast 5.1% | HCT-116 colon 5.58% | HCC-2998 colon 0.72%
inactive: RPMI-8226 leukemia 17.2% | OVCAR-8 ovarian 23.5% | OVCAR-5 ovarian 43.7% | SK-OV-3 ovarian 22% | HS 578T breast 25.2% | NCI/ADR-RES ovarian 12.5% | T-47D breast 11.1% | BT-549 breast 44.5% | MDA-MB-435 melanoma 19.4% | SW-620 colon 13.6% | KM12 colon 18%

CCCCCCCCCCC(C(O)c1ccccc1)N1CCCCC1 (stereo not drawn)
inactive: OVCAR-8 ovarian 62.8% | OVCAR-5 ovarian 47.4% | OVCAR-4 ovarian 41% | SK-OV-3 ovarian 36.1% | HS 578T breast 18.3% | NCI/ADR-RES ovarian 49.8% | BT-549 breast 79.7% | HCT-116 colon 14.7% | HCC-2998 colon 49.1%
active: SR leukemia 0.484% | RPMI-8226 leukemia -50.3% | IGROV1 ovarian 2.8% | T-47D breast -33.7% | MDA-MB-435 melanoma -54.3% | SW-620 colon -30.8% | MCF7 breast -65.4% | KM12 colon 8.17%

Cc1ccc(C2CC(c3cccs3)=NN2c2ccc(S(N)(=O)=O)cc2)s1 (stereo not drawn)
inactive: SR leukemia 82.2% | RPMI-8226 leukemia 65.3% | OVCAR-8 ovarian 83.2% | OVCAR-5 ovarian 101% | SK-OV-3 ovarian 101% | IGROV1 ovarian 98.8% | OVCAR-3 ovarian 94% | HS 578T breast 97.2% | NCI/ADR-RES ovarian 84.6% | T-47D breast 71.5% | BT-549 breast 102% | MDA-MB-435 melanoma 80.8% | SW-620 colon 97.8% | MCF7 breast 77.3% | HCT-116 colon 79.2% | HCC-2998 colon 103% | KM12 colon 93.2%

Cc1cc(NC(=O)C2c3ccccc3C(=O)N(CC(C)C)C2c2cccs2)no1 (stereo not drawn)
active: SR leukemia 7.23% | RPMI-8226 leukemia 3.73% | OVCAR-8 ovarian 3.68% | OVCAR-4 ovarian -8.84% | OVCAR-3 ovarian -53.6% | BT-549 breast -4.46% | MDA-MB-435 melanoma -43.8% | SW-620 colon -57% | HCT-116 colon 0.136%
inactive: OVCAR-5 ovarian 31.5% | SK-OV-3 ovarian 94.7% | IGROV1 ovarian 16.2% | T-47D breast 23.9% | MCF7 breast 10.4% | KM12 colon 86.8%

Fc1cc(-c2nnc3sc(-c4ccc(Cl)cc4)nn23)c(Cl)cc1Cl
inactive: SR leukemia 61.1% | RPMI-8226 leukemia 102% | OVCAR-8 ovarian 100% | OVCAR-5 ovarian 101% | OVCAR-4 ovarian 92.5% | SK-OV-3 ovarian 107% | IGROV1 ovarian 100% | HS 578T breast 66.1% | NCI/ADR-RES ovarian 104% | T-47D breast 87% | BT-549 breast 106% | SW-620 colon 96.5% | MCF7 breast 86.7% | HCT-116 colon 94.6% | HCC-2998 colon 106% | KM12 colon 95.6%

Cc1nn(-c2ccc(Cl)cc2)c(=O)n1CCN1CCOCC1
inactive: SR leukemia 95.3% | RPMI-8226 leukemia 83.1% | OVCAR-8 ovarian 116% | OVCAR-5 ovarian 92.4% | OVCAR-4 ovarian 93.4% | SK-OV-3 ovarian 42.8% | OVCAR-3 ovarian 79.2% | HS 578T breast 42.7% | NCI/ADR-RES ovarian 75.9% | T-47D breast 78.3% | BT-549 breast 61.5% | MDA-MB-435 melanoma 84.9% | MCF7 breast 73.4% | HCT-116 colon 29.5% | HCC-2998 colon 91.3% | KM12 colon 81.3%

CC(=O)c1ccc(-n2c(-c3cc(-c4ccsc4)n[nH]3)n[nH]c2=S)cc1
inactive: SR leukemia 94% | RPMI-8226 leukemia 101% | OVCAR-8 ovarian 98.9% | OVCAR-5 ovarian 97.8% | OVCAR-4 ovarian 105% | SK-OV-3 ovarian 104% | IGROV1 ovarian 107% | OVCAR-3 ovarian 113% | T-47D breast 103% | BT-549 breast 95.3% | MDA-MB-435 melanoma 106% | SW-620 colon 94% | MCF7 breast 90.4% | HCT-116 colon 98.1% | HCC-2998 colon 99% | KM12 colon 100%

Clc1cc(Br)ccc1-c1ccc(CNCC2CCNCC2)o1
inactive: SR leukemia 17.2% | RPMI-8226 leukemia 43.8% | OVCAR-8 ovarian 33.6% | OVCAR-5 ovarian 84.8% | SK-OV-3 ovarian 67.2% | IGROV1 ovarian 53.8% | OVCAR-3 ovarian 14% | HS 578T breast 62.4% | NCI/ADR-RES ovarian 54.7% | T-47D breast 43.8% | BT-549 breast 77.9% | MDA-MB-435 melanoma 52.9% | SW-620 colon 24.5% | MCF7 breast 39.7% | HCT-116 colon 40.9% | HCC-2998 colon 88.2% | KM12 colon 53.9%

CCN(CC)c1ccc2nc3c4ccccc4c(=O)cc-3n(-c3ccccc3)c2c1
active: SR leukemia -5.63% | RPMI-8226 leukemia 6.27% | OVCAR-8 ovarian 7.52% | OVCAR-4 ovarian 6.28% | SK-OV-3 ovarian 3.71% | OVCAR-3 ovarian -52.6% | HS 578T breast -17.8% | NCI/ADR-RES ovarian -7.19% | T-47D breast -7.93% | BT-549 breast -21.7% | MDA-MB-435 melanoma -36.3% | SW-620 colon 7.92% | MCF7 breast -7.24% | HCT-116 colon -31.7% | HCC-2998 colon -6.62% | KM12 colon -5.68%
inactive: OVCAR-5 ovarian 10.7%

NC(=Nc1ccccc1)SCCCSC(N)=Nc1ccccc1
inactive: SR leukemia 94.6% | RPMI-8226 leukemia 73.4% | OVCAR-8 ovarian 86.4% | OVCAR-5 ovarian 86.4% | OVCAR-4 ovarian 76.8% | SK-OV-3 ovarian 97.3% | IGROV1 ovarian 80.1% | HS 578T breast 89% | NCI/ADR-RES ovarian 85.5% | T-47D breast 70.1% | BT-549 breast 92.9% | MDA-MB-435 melanoma 89.8% | SW-620 colon 95.4% | MCF7 breast 90.9% | HCT-116 colon 90.5% | HCC-2998 colon 99.2% | KM12 colon 94.7%

c1ccc2c(Cc3csc4ccccc34)csc2c1
active: MDA-MB-435 melanoma -9.16%
inactive: SR leukemia 50% | RPMI-8226 leukemia 94.8% | OVCAR-8 ovarian 101% | OVCAR-5 ovarian 101% | OVCAR-4 ovarian 88.3% | SK-OV-3 ovarian 77.7% | OVCAR-3 ovarian 92.5% | HS 578T breast 104% | NCI/ADR-RES ovarian 81.9% | T-47D breast 78.9% | BT-549 breast 92.2% | SW-620 colon 62.6% | MCF7 breast 68.4% | HCT-116 colon 78% | HCC-2998 colon 85.3% | KM12 colon 75.8%
